Experimental data: PubChem BioAssay (EPA / NIEHS)
Records with an inconclusive call do not appear. Calls of active or inactive are those of the source. Rule for the calls, unless noted: active = hit-call score of the fitted dose curve at least 0.9, where 1 is the maximum; inactive = score below 0.9.

Test: CCTE_Harrill_HTTr_Viability_MCF7: CCTE's 6-hour Cell Viability Assessment for the High-Throughput Transcriptomics (HTTr) Platform, in MCF-7 cells cultured in DMEM + 10% fetal bovine serum, Harrill Lab (AID 2284010)
Procedure, shortened: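 Eight-point concentration series, six-hour exposure. Propidium iodide exclusion imaged to assess membrane integrity as a cytotoxicity readout; bidirectional fitting was done with DMSO as negative control and activity baseline.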

SMILES | outcome
CNC(=O)Oc1ccc2c(c1)[C@]1(C)CCN(C)[C@@H]1N2C | inactive
CC(=O)OCC=Cc1ccccc1 | inactive
O=P(c1ccccc1)(c1ccccc1)c1ccccc1 | inactive
C=C(C)[C@@H]1CC[C@@H](C)C[C@@H]1O | inactive
CC1CC(OC(=O)c2ccccc2O)CC(C)(C)C1 (stereo not given) | inactive
CC(c1cc2ccccc2s1)N(O)C(N)=O (stereo not given) | inactive
O=[N+]([O-])c1cc(C(F)(F)F)ccc1Cl | inactive
CN(CCOc1ccc(CC2SC(=O)NC2=O)cc1)c1ccccn1 (stereo not given) | inactive
CCN(CC)CCOC(=O)c1ccc(N)cc1 | inactive
Cc1ccc(C(C)C)cc1O | inactive
CC(C)(Oc1ccc(CCNC(=O)c2ccc(Cl)cc2)cc1)C(=O)O | inactive
C=CCOc1nc(OCC=C)nc(OCC=C)n1 | inactive
CC(=O)/C=C/C1=C(C)CCCC1(C)C | inactive
CN1[C@@H]2CC(OC(=O)[C@H](CO)c3ccccc3)C[C@H]1[C@@H]1O[C@@H]12 (stereo not given in full) | inactive
COC(=O)C1=C(C)NC(C)=C(C(=O)OCCN(C)Cc2ccccc2)C1c1cccc([N+](=O)[O-])c1 (stereo not given) | inactive
CN1Cc2c(N)cccc2C(c2ccccc2)C1 (stereo not given) | inactive
CCCCCCCCCCCCCCCC(=O)O | inactive
CC(C)=CCCC(C)=CCCC(C)=CCO | inactive

SMILES | outcome
Nc1ccc(S(N)(=O)=O)cc1 | inactive
CCCCCC(CO)CCC (stereo not given) | inactive
O=C(O)CCCCCCCC(=O)O | inactive
C#C[C@]1(O)CC[C@H]2[C@@H]3CCC4=Cc5oncc5C[C@]4(C)[C@H]3CC[C@@]21C | inactive
OCCN1CCNCC1 | inactive
Cc1ccc(O)c(C(C)(C)C)c1 | inactive
N#Cc1ccccc1 | inactive
CCCCO | inactive
Cc1cccc(Nc2ccccc2C(=O)O)c1C | inactive
CC1CCC2CC1C2(C)C (stereo not given) | inactive
O=C(O)Cc1cccc2ccccc12 | inactive
CC1CCC(C(C)(C)O)CC1 (stereo not given) | inactive
NC(=O)NC1NC(=O)NC1=O (stereo not given) | inactive
OCCOCCOCCOCCO | inactive
CC1(C)[C@H]2CC[C@]1(C)[C@H](O)C2 | inactive
CC(=O)OCCOC(C)=O | inactive
CCCCCCCCC | inactive
COC(C)CCO (stereo not given) | inactive

Test: CCTE_Harrill_HTTr_Apoptosis_MCF7: CCTE's 6-hour Apoptosis Assessment for the High-Throughput Transcriptomics (HTTr) Platform, in MCF-7 cells cultured in DMEM + 10% fetal bovine serum, Harrill Lab (AID 2284011)
Procedure, shortened: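 High-content imaging of CellEvent Caspase 3/7 Green signal follows a six-hour exposure, with eight concentrations per chemical. MCF-7 cells grown in DMEM plus 10% fetal bovine serum; activity fitted in both directions against DMSO.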

SMILES | outcome
CNC(=O)Oc1ccc2c(c1)[C@]1(C)CCN(C)[C@@H]1N2C | inactive
CC(=O)OCC=Cc1ccccc1 | inactive
O=P(c1ccccc1)(c1ccccc1)c1ccccc1 | inactive
CC1CC(OC(=O)c2ccccc2O)CC(C)(C)C1 (stereo not given) | inactive
CN(CCOc1ccc(CC2SC(=O)NC2=O)cc1)c1ccccn1 (stereo not given) | inactive
CCN(CC)CCOC(=O)c1ccc(N)cc1 | inactive
Cc1ccc(C(C)C)cc1O | inactive
CC(C)(Oc1ccc(CCNC(=O)c2ccc(Cl)cc2)cc1)C(=O)O | inactive
C=CCOc1nc(OCC=C)nc(OCC=C)n1 | inactive
CC(=O)/C=C/C1=C(C)CCCC1(C)C | inactive
CN1[C@@H]2CC(OC(=O)[C@H](CO)c3ccccc3)C[C@H]1[C@@H]1O[C@@H]12 (stereo not given in full) | inactive
COC(=O)C1=C(C)NC(C)=C(C(=O)OCCN(C)Cc2ccccc2)C1c1cccc([N+](=O)[O-])c1 (stereo not given) | inactive
CC(C)=CCCC(C)=CCCC(C)=CCO | inactive
Nc1ccc(S(N)(=O)=O)cc1 | inactive
OCCN1CCNCC1 | inactive
Cc1ccc(O)c(C(C)(C)C)c1 | inactive
N#Cc1ccccc1 | inactive
Cc1cccc(Nc2ccccc2C(=O)O)c1C | inactive
CC1CCC2CC1C2(C)C (stereo not given) | inactive
O=C(O)Cc1cccc2ccccc12 | inactive
CC1CCC(C(C)(C)O)CC1 (stereo not given) | inactive
NC(=O)NC1NC(=O)NC1=O (stereo not given) | inactive
OCCOCCOCCOCCO | inactive
CC1(C)[C@H]2CC[C@]1(C)[C@H](O)C2 | inactive
CC(=O)OCCOC(C)=O | inactive
CCCCCCCCC | inactive
COC(C)CCO (stereo not given) | inactive

Test: CCTE_Harrill_HTTr_CellCount_MCF7: CCTE's Cell Proliferation Assessment for the High-Throughput Transcriptomics (HTTr) Platform, Harrill Lab (AID 2284012; active = hit-call score of the fitted dose curve at least 0.9, where 1 is the maximum;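 note: count of Hoechst-stained nuclei per well by high-content imaging in MCF-7 cells; cells exposed to compound for six hours; intended direction is loss of nuclei count meaning fewer cells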)
Procedure, shortened: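 For this full-screen endpoint, MCF-7 cultures received eight compound dilutions for six hours. Well nuclei counts from Hoechst imaging were analyzed relative to DMSO.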

SMILES | outcome
CNC(=O)Oc1ccc2c(c1)[C@]1(C)CCN(C)[C@@H]1N2C | inactive
O=P(c1ccccc1)(c1ccccc1)c1ccccc1 | inactive
C=C(C)[C@@H]1CC[C@@H](C)C[C@@H]1O | inactive
CC1CC(OC(=O)c2ccccc2O)CC(C)(C)C1 (stereo not given) | inactive
CC(c1cc2ccccc2s1)N(O)C(N)=O (stereo not given) | inactive
O=[N+]([O-])c1cc(C(F)(F)F)ccc1Cl | inactive
CN(CCOc1ccc(CC2SC(=O)NC2=O)cc1)c1ccccn1 (stereo not given) | inactive
CCN(CC)CCOC(=O)c1ccc(N)cc1 | inactive
Cc1ccc(C(C)C)cc1O | inactive
CC(C)(Oc1ccc(CCNC(=O)c2ccc(Cl)cc2)cc1)C(=O)O | inactive
C=CCOc1nc(OCC=C)nc(OCC=C)n1 | inactive
CC(=O)/C=C/C1=C(C)CCCC1(C)C | inactive
CN1[C@@H]2CC(OC(=O)[C@H](CO)c3ccccc3)C[C@H]1[C@@H]1O[C@@H]12 (stereo not given in full) | inactive
CCCCCCCCCCCCCCCC(=O)O | inactive
CC(C)=CCCC(C)=CCCC(C)=CCO | inactive
Nc1ccc(S(N)(=O)=O)cc1 | inactive
CCCCCC(CO)CCC (stereo not given) | inactive
C#C[C@]1(O)CC[C@H]2[C@@H]3CCC4=Cc5oncc5C[C@]4(C)[C@H]3CC[C@@]21C | inactive
Cc1ccc(O)c(C(C)(C)C)c1 | inactive
N#Cc1ccccc1 | inactive
CC1CCC2CC1C2(C)C (stereo not given) | inactive
O=C(O)Cc1cccc2ccccc12 | inactive
NC(=O)NC1NC(=O)NC1=O (stereo not given) | inactive
OCCOCCOCCOCCO | inactive
CC1(C)[C@H]2CC[C@]1(C)[C@H](O)C2 | inactive
CC(=O)OCCOC(C)=O | inactive
CCCCCCCCC | inactive
